The structures appear in SMILES notation. The source made the active and inactive calls. Rule for the calls: active = hit-call score of the fitted dose curve at least 0.9, where 1 is the maximum; inactive = score below 0.9.

For the assay, the target named is Transcription factor E2F1 (Homo sapiens) (UniProt Q01094). Description: ATG_E2F_CIS: Attagene CIS-FACTORIAL HepG2 Assay for human E2F Transcription Factor 1 (AID 2282935). The settings on record: HepG2 Attagene cis-reporter, E2F reporter RNA transcripts; actives raise or lower the signal. A digest of the protocol: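 Multiplexed cis-reporter assay: HepG2, transient transfection, 24 h dosing, mRNA quantitation by labeled RT-PCR and CE.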
Transcription factor E2F1 (Homo sapiens), sequence (Q01094 whole entry, looked up): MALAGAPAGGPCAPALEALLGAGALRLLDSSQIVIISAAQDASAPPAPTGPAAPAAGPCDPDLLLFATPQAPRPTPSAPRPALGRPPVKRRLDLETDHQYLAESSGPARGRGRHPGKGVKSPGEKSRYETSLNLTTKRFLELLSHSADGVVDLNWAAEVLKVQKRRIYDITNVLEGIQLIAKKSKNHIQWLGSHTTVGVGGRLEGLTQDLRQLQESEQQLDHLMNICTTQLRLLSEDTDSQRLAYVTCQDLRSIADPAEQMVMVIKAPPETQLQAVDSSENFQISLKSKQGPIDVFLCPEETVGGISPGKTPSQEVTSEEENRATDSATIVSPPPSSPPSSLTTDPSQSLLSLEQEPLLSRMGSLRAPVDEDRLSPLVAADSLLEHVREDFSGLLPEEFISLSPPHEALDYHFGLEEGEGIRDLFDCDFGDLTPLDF
Take `Cc1cc(=O)n(-c2ccccc2)n1C`: the outcome was inactive.
Consider `CC1(C)[C@H]2CC[C@]1(C)C(=O)C2`, for which the compound was classed as inactive.
On to `COC=O`, for which the compound was called inactive.
Consider `C=CC=CC=CCCCCC`, for which the call was inactive.
Under `Cc1ccc(N/N=c2\c(=O)cc/c(=N/Nc3ccc(S(=O)(=O)O)cc3)c2=O)c(C)c1` stands “inactive”.
Regarding `C1CN(SSN2CCOCC2)CCO1`, the result was inactive.
Under `O=S(=O)(O)c1cc(S(=O)(=O)O)c2ccc3c(S(=O)(=O)O)cc(S(=O)(=O)O)c4ccc1c2c43` stands “inactive”; under `CCC(CC)C(=O)O`, “inactive”; under `O=C1c2ccccc2C(=O)C1c1nc2ccccc2c(Br)c1O`, “inactive”.
Regarding `NNC(=O)c1cccc(C(=O)NN)c1`, the compound was called inactive.
Under `CC(=O)Nc1ccc2c(c1)Cc1cc(NC(C)=O)ccc1-2` stands “inactive”; under `CCOC(=O)c1ccc(N(C)C)cc1`, “inactive”.
Take `C=C(C)[C@@H]1CCC2=CCC[C@@H](C)[C@]2(C)C1`: the result was inactive.
Under `CCCNC(=O)NS(=O)(=O)c1ccc(Cl)cc1` stands “inactive”; under `COCc1c(C(C)C)nc(C(C)C)c(/C=C/[C@@H](O)C[C@@H](O)CC(=O)O)c1-c1ccc(F)cc1`, “inactive”.
Under `COC(F)(F)C(F)(C(F)(F)F)C(F)(F)F` stands “inactive”; under `Nc1ccc(N=Nc2ccccc2)c(N)n1`, “inactive”; under `Cc1ccc2c(c1)C(=O)c1ccccc1C2=O`, “inactive”.
Turning to `COC(=O)c1c(C)cc(O)c(C)c1O`, the compound was classed as inactive.
Consider `CC1(C)O[C@@H]2C[C@H]3[C@@H]4C[C@H](F)C5=CC(=O)C=C[C@]5(C)[C@@]4(F)[C@@H](O)C[C@]3(C)[C@]2(C(=O)CO)O1`, for which the outcome was inactive.
For the compound `CCC(=O)Oc1ccc(/C(CC)=C(\CC)c2ccc(OC(=O)CC)cc2)cc1`, the compound was classed as inactive.
For the compound `c1ccc(CNCc2ccccc2)cc1`, the compound was called inactive.
`CCCCCCCCCCC=CC#N`: the outcome was inactive.
In the case of `C=C[Si](C)(C)O[Si](C)(C)C=C`, the call was inactive.
Under `Cc1ccc(N)c([N+](=O)[O-])c1` stands “inactive”.
Regarding `CCOC(=O)N1CCC(=C2c3ccc(Cl)cc3CCc3cccnc32)CC1`, the result was inactive.
Under `NC(=O)NNC(N)=O` stands “inactive”; under `CCC(C)C=O` (configuration not stated), “inactive”; under `O=P(O)(O)Oc1ccccc1`, “inactive”.
Consider `CCCCC(CC)COC(=O)c1ccccc1O` (configuration not stated), for which the call was inactive.
Under `CC(=O)Oc1ccc(C)cc1` stands “inactive”; under `C[C@]12C=CC(=O)C=C1CC[C@@H]1[C@@H]2[C@@H](O)C[C@@]2(C)[C@H]1CC[C@]2(O)C(=O)CO`, “inactive”.
Under `CC(C)c1ccc2cc(C(C)C)ccc2c1` stands “inactive”.
`CCC(CO)CO`: the outcome was inactive.
Under `O=c1cc(-c2ccccc2)oc2ccccc12` stands “inactive”; under `O=Cc1ccc(CO)o1`, “inactive”; under `CC1=CC[C@H]2C[C@@H]1C2(C)C`, “inactive”.
